Test results published in PubChem BioAssay (NCI).
Compounds without any hit were thinned out: in the full panel of roughly 79,000, 15% have a hit. No stated cut-off is given here; in the data, active means growth inhibition above about 70%; inactive means the rest.

Tests used:
[1] = NCI Yeast Anticancer Drug Screen. Data for the rad50 strain (AID 155);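 further: 0% = growth of vehicle-only cultures of the same strain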; details: S. cerevisiae rad50 strain growth inhibition, active compounds read high; at 50.0 µM unless noted
Procedure, shortened: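 Compounds were tested on a yeast strain with an engineered DNA damage repair alteration; the reported value is growth inhibition normalised to vehicle treatment.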

[2] = NCI Yeast Anticancer Drug Screen. Data for the mec2-1 strain (AID 157); details: S. cerevisiae mec2-1 strain, active compounds read high; at 50.0 µM unless noted
Procedure, shortened: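 Strain: mec2-1 (DNA repair/cell cycle alteration). Compound exposure, then growth measured; inhibition expressed relative to vehicle.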

[3] = NCI Yeast Anticancer Drug Screen. Data for the sgs1 mgt1 strain (AID 161);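 further: 0% = growth of cultures given vehicle only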; details: S. cerevisiae sgs1 mgt1 strain, active compounds read high; at 50.0 µM unless noted
Procedure, shortened: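 Read-out: growth inhibition vs vehicle controls. Cells: mutant yeast strain deficient in DNA damage repair.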

[4] = NCI Yeast Anticancer Drug Screen. Data for the cln2 rad14 strain (AID 165);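 further: 0% = growth equal to vehicle treated cultures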; details: S. cerevisiae cln2 rad14 strain, active compounds read high; at 50.0 µM unless noted
Procedure, shortened: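 Compounds are applied to the cln2 rad14 yeast strain, and growth is then compared with that of vehicle-treated cultures to give inhibition.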

[5] = NCI Yeast Anticancer Drug Screen. Data for the bub3 strain (AID 167); details: S. cerevisiae bub3 mutant strain, active compounds read high; at 50.0 µM unless noted
Procedure, shortened: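 Growth of a checkpoint-deficient yeast mutant is measured after compound exposure. Values represent inhibition relative to vehicle.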

[6] = NCI Yeast Anticancer Drug Screen. Data for the mlh1 rad18 strain (AID 175); details: S. cerevisiae mlh1 rad18 strain growth inhibition, active compounds read high; at 50.0 µM unless noted
Procedure, shortened: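 Read-out is yeast growth inhibition, calculated against vehicle-only controls. The compound was applied to a strain engineered with DNA damage repair alterations.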

Measured: growth inhibition

Oc1ccccc1-c1cc(-c2ccccc2)nc(NCCCNc2nc(-c3ccccc3)cc(-c3ccccc3O)n2)n1
inactive: [1] -11.2% | [2] 8% | [3] -5.3% | [4] -14.8% | [5] 35% | [6] 14.2%

C/C(=C/CC1=C(O)c2ccccc2C(=O)C1=O)CO
inactive: [1] 23% | [2] 32.9% | [3] 51.7% | [4] 32.8% | [5] 26% | [6] 33.8%

CN1OC(=O)OC(C)(c2ccccc2)C1=O (stereo unspecified)
inactive: [1] 2.9% | [2] -12.3% | [3] -2.3% | [4] 0.25% | [5] 0.6% | [6] -0.05%

COC(=O)CCC1(C)C2CCC1(C)/C(=N/O)C2 (stereo unspecified)
inactive: [1] -10.2% | [2] 3.15% | [3] 2.35% | [4] 0.45% | [5] -21.1% | [6] 6.7%

O=c1[nH]c(-c2ccccc2)nc2nc3ccc([N+](=O)[O-])cc3[n+]([O-])c12
inactive: [1] 19.9% | [2] -2% | [3] -1.75% | [4] -7.55% | [5] -1% | [6] 7%

COc1ccc(N2C(=O)C/C(=C/c3ccc(C(C)C)cc3)C2=O)cc1
inactive: [1] 9.35% | [2] -0.05% | [3] 11.9% | [4] -60% | [5] -13.8% | [6] 9.15%
